# PubChem BioAssay (NCATS)
# Inconclusive results are not listed. Entries that show only a call come without a potency. Active and inactive are the calls of the source. The call rests on the fitted dose curve; in most records, active means well fitted cell-killing curve with a large enough effect; inconclusive means small, poorly fitted or top-dose-only effect; inactive means flat fitted curve, though single readings scatter.
# Experiment: Cell Viability - LYMP2-021 (AID 974);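 further: compound exposure lasts 24 hours at 37 °C; nearly all actives have a fitted effect of over 55% in size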
# Conditions: LYMP2-021 lymphoblastoid cells viability; series mostly up to 92.2 µM
# Source text: NIH Chemical Genomics Center [NCGC]
# NIH Molecular Libraries Screening Centers Network [MLSCN]
# National Institutes of Environmental Health Sciences [NIEHS]
# National Toxicology Program [NTP]
# We have developed a 1536-well cell-based assay for quantitative high throughput screening (qHTS) against a number of cell lines to determine in vitro cytotoxicity of small molecules. This particular assay uses a human lymphoblastoid cell line (LYMP2-021) purchased from Coriell Institute for Medical Research.
# NCGC Assay Protocol Summary:
# The CellTiter-Glo luminescent cell viability assay (Promega) is a homogeneous method to measure the number of viable cells in culture. The end point readout of this assay is based on quantitation of intracellular ATP, an indicator of metabolic activity, using the luciferase reaction. Luciferase catalyzes the oxidation of beetle Luciferin to oxyluciferin and light in the presence of ATP. The luminescent signal is proportional to amount of ATP present.
# Using the CellTiter-Glo luminescent cell viability assay, the amount of cellular ATP was measured in the lymphoblastoid cell line with complete culture medium following compound treatment for 24 hours. The assay was performed in opaque white Kalypsys 1536-well plates. In the screen, tetraoctylammonium bromide was used as positive control. Library compounds were measured for their ability to cause acute toxicity in the cell line, as reflected by a decrease in intracellular ATP levels, in a concentration-dependent manner. […] AC50 values were determined from concentration-response data modeled with the standard Hill equation.
# qHTS protocol for CellTiter Glo lymphoblastoid cellular assay
# [Step] [Parameter] [Value] [Description]
# 1. Reagent; 5 uL; 2500 lymphoblastoid cells/well
# 2. Time; 5 hr; 37 C incubation
# 4. Controls; 23 nL; Tetraoctylammonium bromide 6.4pM to 92 uM
# 5. Time; 24 hr; 37 C incubation
# 6. Reagent; 5 uL; CellTiter Glo reagent
# 7. Time; 30 min; Room Temperature
# 8. Detection; Luminescence; Viewlux plate reader
# Keywords: cell viability, cytotoxicity, lymphoblastoid cell line, luminescence, NTPHTS, NTPHTS_NCGC, NIEHS, DSSTox, MLSMR, MLSCN, NIH Roadmap, qHTS, NCGC
row,SMILES,Potency
1,O=C(Cl)OCc1ccccc1,inactive
2,CCOP(=O)(OCC)OCC,inactive
3,Nc1ccc([N+](=O)[O-])cc1N,inactive
4,c1ccc(C2CO2)cc1 (stereo not given),inactive
5,Oc1cccc(Cl)c1Cl,inactive
6,OCCOCCO,inactive
7,CCN(CC)CCO,inactive
8,Clc1cccc(Cl)c1,inactive
9,Nc1c(Br)cc([N+](=O)[O-])cc1[N+](=O)[O-],inactive
10,CCSC(=O)N1CCCCCC1,inactive
11,c1ccoc1,inactive
12,Nc1ccc(Cl)c(Cl)c1,inactive
13,Cc1cccc(C)c1N,inactive
14,Nc1ncc([N+](=O)[O-])s1,inactive
15,Oc1c(Cl)c(Cl)cc(Cl)c1Cl,inactive
16,CC(C)[N+](=O)[O-],inactive
17,Nc1ccc(-c2ccc(N)c(Cl)c2)cc1Cl,inactive
18,ClP(Cl)(Cl)(Cl)Cl,inactive
19,CCC(Cl)[N+](=O)[O-] (stereo not given),inactive
20,Nc1ccccc1-c1ccccc1,inactive

row,SMILES,Potency
1,CC1CC(=O)O1 (stereo not given),inactive
2,Nc1cc(Cl)ccc1O,inactive
3,ClC(Cl)(Cl)C(Cl)(Cl)Cl,inactive
4,Cc1ccc(N)cc1N,inactive
5,Cc1cc(Cl)ccc1O,inactive
6,CCOP(=S)(OCC)SCCSCC,inactive
7,NNC(N)=S,inactive
8,CCBr,inactive
9,ClCc1ccccn1,inactive
10,CC(C)(Cl)[N+](=O)[O-],inactive
11,Nc1cc(Cl)cc(Cl)c1,inactive
12,CCCCC(CC)COC(=O)c1ccc(C(=O)OCC(CC)CCCC)c(C(=O)OCC(CC)CCCC)c1 (stereo not given),inactive
13,COC(C)(C)C,inactive
14,CCOC(=O)CC(SP(=O)(OC)OC)C(=O)OCC (stereo not given),inactive
15,CC(C)CON=O,inactive
16,C=C(Cl)CSC(=S)N(CC)CC,inactive
17,N#CC(Cl)(Cl)Cl,inactive
18,Cc1cccc(N)c1C,inactive
19,CC(C)C#N,inactive
20,CCCCOCC1CO1 (stereo not given),inactive
